Assays:
Neuro-2a [1] = test: neurite formation score, plate-normalized to DMSO control mean 5.04 (score (0-8 scale)); higher = more or longer neurites; details: 1 µM
Protocol: (§1)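 Neuro-2a mouse neuroblastoma cells in PLL-coated 96-well plates were pre-treated for 1 h in DMEM(+) with each kinase inhibitor at 1 µM, then switched to serum-free DMEM(-) with inhibitor to induce neurite outgrowth and fixed about 2-3 h later. Three blinded observers scored neurite formation from 0 (no neurites) to 8 (long neurites on almost all cells).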

Neuro-2a [2] = test: as above; details: 0.1 µM
Protocol: as §1, with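 “at 0.1” for “at 1”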

Row | SMILES | neurite formation score (Neuro-2a [1]) | neurite formation score (Neuro-2a [2])
1 | Cn1cnc(=N)c2[nH]cnc21 [3-Methyladenine] | 4.24 | 4.88
2 | CC[C@H](Nc1ncnc2[nH]cnc12)c1nc2cccc(F)c2c(=O)n1-c1ccccc1 [CAL-101 (Idelalisib, GS-1101)] | 4.57 | 4.71
3 | COc1ccc(-c2ccc3c(N4CCOC[C@@H]4C)nc(N4CCOC[C@@H]4C)nc3n2)cc1CO | 4.57 | 3.21
4 | CN(C)C/C=C/C(=O)Nc1cc2c(Nc3ccc(F)c(Cl)c3)ncnc2cc1O[C@H]1CCOC1 [Afatinib dimaleate] | 4.91 | 4.38
5 | CN(C)CCCn1cc(C2=C(c3c[nH]c4ccccc34)C(=O)NC2=O)c2ccccc21 | 5.24 | 5.54
6 | CN1CCN(c2cccc(Nc3nc4c(-c5ccc(S(C)(=O)=O)cc5)cccn4n3)c2)CC1 | 4.69 | 4.25
7 | C=CC(=O)N1CCC(Oc2cc3c(Nc4ccc(Cl)c(Cl)c4F)ncnc3cc2OC)CC1 [Poziotinib] | 4.14 | 3.76
8 | COc1cc(Nc2c(C#N)cnc3cc(OCCCN4CCN(C)CC4)c(OC)cc23)c(Cl)cc1Cl [Bosutinib (SKI-606)] | 4.57 | 2.71
9 | COc1cc(Nc2ncc(F)c(Nc3ccc4c(n3)NC(=O)C(C)(C)O4)n2)cc(OC)c1OC [R406 (free base)] | 3.9 | 5.21
10 | Cc1[nH]nc2ccc(-c3cncc(OC[C@@H](N)Cc4ccccc4)c3)cc12 | 4.63 | 4.25
11 | NCC(=O)Nc1ccc(-n2nc(C(F)(F)F)cc2-c2ccc3c(ccc4ccccc43)c2)cc1 | 5.57 | 5.04
12 | Cc1nc(N)sc1-c1ccnc(Nc2ccc(N3CCOCC3)cc2)n1 | 4.69 | 4.58
